Compound activity deposited in PubChem by several laboratories.
Bcl-xL primary: inhibitors of human Bcl-xL | GST-Bcl-xL / FITC-Bim BH3 peptide fluorescence polarization | inhibition, % at 10.9 µM | actives 0.7% (n = 320,000);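 active = inhibition above the mean of all tested compounds plus 3 SD, cutoff set per campaign, cut at about 30% in these data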;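 also: 0% = DMSO wells and 100% = unlabeled Bim-BH3 peptide competitor; inhibitors lower millipolarization by displacing the labeled peptide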
Target sequence (Q07817 whole entry, looked up): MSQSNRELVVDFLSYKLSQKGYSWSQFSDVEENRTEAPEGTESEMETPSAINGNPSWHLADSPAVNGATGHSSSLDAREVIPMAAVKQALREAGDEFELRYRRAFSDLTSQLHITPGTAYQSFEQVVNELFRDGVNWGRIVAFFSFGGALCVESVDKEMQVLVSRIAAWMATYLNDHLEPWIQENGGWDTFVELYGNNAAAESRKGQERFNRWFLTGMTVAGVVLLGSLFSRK
MEX-5 binding: C. elegans MEX-5 TCR-2 RNA binding activity; actives 0.38% (n = 300,000); activity score (negative = inhibition of binding), % at 10 µM; MEX-5/FITC-TCR2 RNA binding, fluorescence polarization; hits give low values; Q9XUB2;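 active = inhibition past about -25% in most replicates, and total fluorescence under double the plate's negative control median, limit read from the data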;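 also: 0% = DMSO and -100% = 5 µM competing unlabeled TCR2 RNA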
GLD-1 RNA inh: GLD-1-TGE RNA interaction inhibition (C. elegans); purified GLD-1 + fluorescein TGE RNA, fluorescence polarization; inhibition, % at 5.96 µM; actives 0.44% (n = 320,000);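 active = percent inhibition above a per-plate cutoff, the plate mean of test compounds plus 3 SD, cut at about 30% in these data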;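 also: 0% = DMSO wells with GLD-1 and probe and 100% = wells lacking GLD-1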
MCL1 BIM primary: MCL1-BIM-BH3 interaction inhibition (human); GST-MCL1 / FITC-Bim-BH3 fluorescence polarization; actives 0.68% (n = 320,000); inhibition, % at 10.9 µM;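 active = inhibition above the mean inhibition of all tested compounds plus 3 SD, set per campaign, cut at about 40% in these data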;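 also: 0% = DMSO wells and 100% = unlabeled Bim-BH3 peptide control; higher means more loss of mP so more displacement of Bim peptide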
Target sequence (Q07820 whole entry, looked up): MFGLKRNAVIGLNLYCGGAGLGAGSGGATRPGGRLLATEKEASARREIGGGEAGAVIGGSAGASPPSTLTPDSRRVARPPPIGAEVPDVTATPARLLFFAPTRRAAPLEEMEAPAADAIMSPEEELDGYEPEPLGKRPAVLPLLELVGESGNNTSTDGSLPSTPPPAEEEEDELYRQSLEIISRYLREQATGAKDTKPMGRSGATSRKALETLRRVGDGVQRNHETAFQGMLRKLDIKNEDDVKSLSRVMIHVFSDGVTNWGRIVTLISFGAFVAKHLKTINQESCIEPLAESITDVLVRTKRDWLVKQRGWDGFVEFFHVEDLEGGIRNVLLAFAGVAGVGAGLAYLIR
EBV gp42 inh: blocks Epstein-Barr virus glycoprotein 42 binding | inhibition, % (tested at 21.74 µM) | Q1HVG2 | Fluorescence polarization binding assay, mP read-out | actives 0.42% (n = 220,000); in the data active = inhibition above about 50%
BCLXL inh confirm: Bcl-xL (human) inhibition, MCL1 counter-screen confirmation; actives 54% (n = 1,700); shares compounds with MCL1 BIM primary; inhibition, % at 10.9 µM; GST-Bcl-xL / FITC-Bim BH3 peptide FP binding;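 active = inhibition above a cutoff equal to the mean inhibition of all tested compounds plus 3 SD, cut at about 30% in these data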;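 also: 0% = DMSO wells and 100% = unlabeled Bim BH3 control peptide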
MCL1 BIM confirm: MCL1-BIM-BH3 interaction inhibition, confirmation | shares compounds with MCL1 BIM primary | GST-MCL1 / FITC-Bim-BH3 fluorescence polarization | inhibition, % at 10.9 µM | actives 61% (n = 1,700);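 active = inhibition above the average of all tested compounds plus 3 SD, cut at about 40% in these data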;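 also: 0% = DMSO wells and 100% = unlabeled Bim-BH3 control peptide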
GLD-1 TGE cf: confirmation of C. elegans GLD-1 TGE RNA binding inhibitors; GLD-1/FL-TGE RNA fluorescence polarization, biochemical; shares compounds with GLD-1 RNA inh; actives 10% (n = 550); AID 2459; inhibition, % at 5.96 µM;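 active = average inhibition across triplicates above the hit cutoff set in the primary screen, cut at about 32% in these data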;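 also: 0% = GLD-1 with RNA probe and DMSO and 100% = wells lacking GLD-1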
The depositor's hits bear a star. Compounds with a hit are over-represented: about 1.3% of the library has one in this group of screens.

Results for C/C(=C\c1ccc2c(c1)OCO2)C1Nc2cccc3cccc(c23)N1 ?
Bcl-xL primary: 16; GLD-1 RNA inh: 5; MCL1 BIM primary: 18

How did CNC(=O)COC(=O)c1cc(-c2ccco2)nc2ccccc12 do in these assays?
Bcl-xL primary: 96*; MEX-5 binding: -4; GLD-1 RNA inh: 57*; MCL1 BIM primary: 121*; EBV gp42 inh: 31; BCLXL inh confirm: 38*; MCL1 BIM confirm: 76*; GLD-1 TGE cf: -3

Results for Cc1cc2cc(CNC(=O)c3ccc4c(c3)OCO4)ccc2[nH]1 ?
Bcl-xL primary: 37*; MEX-5 binding: -2; GLD-1 RNA inh: 33*; MCL1 BIM primary: 53*; BCLXL inh confirm: 19; MCL1 BIM confirm: 9; GLD-1 TGE cf: 0

Results for CCOC(=O)C1=C(C)N(c2ccc(C)cc2)C(=O)/C1=C\c1ccc(O)c(OC)c1 ?
Bcl-xL primary: 10; MEX-5 binding: 3; GLD-1 RNA inh: 6; MCL1 BIM primary: 3; EBV gp42 inh: -4

How did Cc1cc2cc(CNC(=O)c3ccc(Br)o3)ccc2[nH]1 do in these assays?
Bcl-xL primary: 55*; MEX-5 binding: -2; GLD-1 RNA inh: 41*; MCL1 BIM primary: 69*; EBV gp42 inh: -6; BCLXL inh confirm: 57*; MCL1 BIM confirm: 75*; GLD-1 TGE cf: 5

What do the screens show for `N#CC1(C#N)C(c2ccccc2)OC23CCCCC2C1(C#N)C(=N)O3` (stereo unspecified)?
Bcl-xL primary: 132*; MEX-5 binding: -49*; GLD-1 RNA inh: 102*; MCL1 BIM primary: 178*; EBV gp42 inh: -5; BCLXL inh confirm: 17; MCL1 BIM confirm: 16

Results for N#Cc1sc2nc(-c3ccccc3)cc(-c3ccco3)c2c1N ?
Bcl-xL primary: 18; MEX-5 binding: -5; GLD-1 RNA inh: 6; MCL1 BIM primary: 16; EBV gp42 inh: 11

Results for N=C1/C(=C\c2ccc(SCc3ccco3)o2)C(=O)N=C2SC=NN12 ?
Bcl-xL primary: 51*; MEX-5 binding: -34*; GLD-1 RNA inh: 21; MCL1 BIM primary: 63*; EBV gp42 inh: -4; BCLXL inh confirm: 50*; MCL1 BIM confirm: 68*

What do the screens show for `O=C(CN1C(=O)c2ccccc2S1(=O)=O)NCc1cccs1`?
Bcl-xL primary: -2; MEX-5 binding: -4; GLD-1 RNA inh: 5; MCL1 BIM primary: -6

What do the screens show for `C#CCN1c2ccccc2Sc2cccnc21`?
Bcl-xL primary: active; MEX-5 binding: -11; GLD-1 RNA inh: 93*; MCL1 BIM primary: active; BCLXL inh confirm: 27; MCL1 BIM confirm: 39

What do the screens show for `COc1ccc(NC(=O)Cc2c(SC)c3ccccc3n2Cc2ccccc2)cc1`?
Bcl-xL primary: 3; MEX-5 binding: 0; GLD-1 RNA inh: 4; MCL1 BIM primary: 4; EBV gp42 inh: -2

Results for O=C(N/N=C\c1cc([N+](=O)[O-])ccc1N1CCOCC1)c1ccccn1 ?
Bcl-xL primary: 7; MEX-5 binding: -7; GLD-1 RNA inh: 2; MCL1 BIM primary: -1; EBV gp42 inh: -11

How did O=C1CC(/C=C/c2ccco2)=Nc2ccccc2N1 do in these assays?
Bcl-xL primary: 50*; MEX-5 binding: -7; GLD-1 RNA inh: 16; MCL1 BIM primary: 60*; EBV gp42 inh: 7; BCLXL inh confirm: 32*; MCL1 BIM confirm: 45*

How did CCN(CC)S(=O)(=O)c1ccc(NN=C2CCN(C)CC2)c([N+](=O)[O-])c1 do in these assays?
Bcl-xL primary: 8; MEX-5 binding: -5; GLD-1 RNA inh: -3; MCL1 BIM primary: 6; EBV gp42 inh: -9

How did CC(C)[C@H](NC(=O)C1CC(=O)N(c2ccc3c(c2)OCO3)C1)C(=O)NC1CCCC1 (stereo partly specified) do in these assays?
Bcl-xL primary: 55*; MEX-5 binding: -17; GLD-1 RNA inh: 43*; MCL1 BIM primary: 54*; BCLXL inh confirm: 37*; MCL1 BIM confirm: 65*; GLD-1 TGE cf: 20

How did O=C1Nc2ccccc2/C1=C/c1cnc(-c2ccccc2)[nH]1 do in these assays?
Bcl-xL primary: 138*; MEX-5 binding: -10; GLD-1 RNA inh: 73*; MCL1 BIM primary: 162*; EBV gp42 inh: 59*; BCLXL inh confirm: 102*; MCL1 BIM confirm: 117*

How did CCOc1cc(N2CCOCC2)c(OCC)cc1NC(=O)C(C)C do in these assays?
Bcl-xL primary: -1; MEX-5 binding: 0; GLD-1 RNA inh: -6; MCL1 BIM primary: -5; EBV gp42 inh: -25

Results for CC1CCCN(c2nc3ccccc3nc2C(C#N)C(=O)OC2CCCCC2)C1 (stereo unspecified) ?
EBV gp42 inh: -11

Results for CC(=O)c1c(C(C)=O)c(C)n(-c2cccc([N+](=O)[O-])c2)c1C ?
Bcl-xL primary: 5; MEX-5 binding: -1; GLD-1 RNA inh: 1; MCL1 BIM primary: 8; EBV gp42 inh: -8

How did COc1ccc([N+](=O)[O-])cc1NC(=S)NC(C)=O do in these assays?
Bcl-xL primary: 3; MEX-5 binding: -1; GLD-1 RNA inh: -5; MCL1 BIM primary: 0; EBV gp42 inh: -8

What do the screens show for `Cn1c(SCC(=O)c2ccccc2)nnc1-c1cccs1`?
Bcl-xL primary: -6; MEX-5 binding: 1; GLD-1 RNA inh: 3; MCL1 BIM primary: -5; EBV gp42 inh: -20

How did CCOc1ccc(C(=O)Nc2cccc(-c3nc4ccccc4[nH]3)c2C)cc1[N+](=O)[O-] do in these assays?
Bcl-xL primary: 5; MEX-5 binding: 0; GLD-1 RNA inh: 2; MCL1 BIM primary: 9; EBV gp42 inh: -4

Results for Cc1csc(SCc2c(C(=O)O)oc3ccccc23)n1 ?
Bcl-xL primary: 107*; MEX-5 binding: 1; GLD-1 RNA inh: 62*; MCL1 BIM primary: 125*; EBV gp42 inh: 5; BCLXL inh confirm: 6; MCL1 BIM confirm: 4; GLD-1 TGE cf: -2

Results for Cc1ccc(NC(=O)CS(=O)CC(=O)Nc2ccccc2-c2ccc(C)o2)cc1 (stereo unspecified) ?
Bcl-xL primary: 72*; MEX-5 binding: 1; GLD-1 RNA inh: 66*; MCL1 BIM primary: 88*; BCLXL inh confirm: 10; MCL1 BIM confirm: 9; GLD-1 TGE cf: 6
